Measured values taken from PubChem BioAssay (NCATS).
Records with an inconclusive call do not appear. A number with no mark means an inactive call. Activity calls are given as the source filed them. The call rests on the fitted dose curve; in most records, active means well fitted cell-killing curve with a large enough effect; inconclusive means small, poorly fitted or top-dose-only effect, or effect the other way; inactive means no such curve, though single readings can be large or run the other way.

Key:
[1] = Viability qHTS for spleen associated tyrosine kinase inhibitor (SYKi) naive MV4-11 cells (AID 1963823); further: nearly all actives have a fitted effect of over 40% in size
Outline: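 In this viability screen, compounds acted on SYK inhibitor naive MV4-11 cells for three days (72 hr, 37 C). Remaining viable cells were measured by CellTiter-Glo luminescence following a 10 min room-temperature development.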

[2] = Viability qHTS for spleen associated tyrosine kinase inhibitor (SYKi) drug resistant MV4-11 cells (AID 1963824); further: nearly all actives have a fitted effect of over 35% in size
Outline: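 CellTiter-Glo luminescence, read 10 min after reagent addition, reports viability after a 72 hr compound exposure. Cells are an MV4-11 line made resistant to SYK inhibition, seeded at 500 per well onto compound-containing plates.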
Potency means the concentration at half of the fitted maximal effect.

## O=C(/C=C\n1cnc(-c2cc(C(F)(F)F)cc(C(F)(F)F)c2)n1)N1CC(F)(F)C1
[1]
  Potency: 0.366 µM (active)
[2]
  Potency: 0.731 µM (active)

## C=C1C(=O)O[C@@H]2[C@H]1CC[C@H](C)[C@]1(CCC(=O)O1)C2(C)O (stereo not given in full)
[1]
  Potency: 16.4 µM (active)
[2]
  Potency: 6.51 µM (active)

## CC(=O)/C=C/[C@H]1[C@](C)(O)[C@@H](O)[C@H](O)C2C(C)(C)CCC[C@@]21C (stereo not given in full)
[1]
  Potency: inactive
[2]
  Potency: inactive

## C=C(C)[C@H]1C[C@@H](O)C(=C)CC[C@@H](O)C(=C)[C@@H](O)C1
[1]
  Potency: inactive
[2]
  Potency: inactive

## CC1(C)CC[C@]2(C(=O)O[C@@H]3O[C@H](CO)[C@@H](O)[C@H](O)[C@H]3O)CC[C@]3(C)C(=CCC4[C@@]5(C)C[C@H](O)[C@H](O[C@@H]6OC[C@@H](O)[C@H](O)[C@H]6O)[C@@](C)(CO)C5CC[C@]43C)C2C1 (stereo not given in full)
[1]
  viability (% of control): 96.5% [at 9.25 µM]
[2]
  viability, % of control: 109% [at 9.25 µM]

## C=C1C(=O)O[C@H]2CC(=C)[C@H]3CC[C@@](C)(O)[C@@H]3CC12 (stereo not given in full)
[1]
  Potency: 6.51 µM (active)
[2]
  Potency: 4.11 µM (active)

## CN[C@H](C(=O)N[C@H](C(=O)N(C)[C@H](/C=C(\C)C(=O)O)C(C)C)C(C)(C)C)C(C)(C)c1ccccc1
[1]
  Potency: inactive
[2]
  Potency: inactive

## COc1cc(CCc2ccc(OCC=C(C)C)cc2)cc(OC)c1OC
[1]
  Potency: 14.3 µM (active)
[2]
  Potency: 5.7 µM (active)

## CC1(C)CC2C(O)c3cocc3CC(C)(O)C2C1 (stereo not given)
[1]
  Potency: inactive
[2]
  Potency: inactive

## CC1(C)CC2C3=CCC4C5(C)CCC(OC6OC(CO)C(O)C(OC7OC(CO)C(O)C(OC8OC(CO)C(O)C(OC9OC(COC%10OC(CO)C(O)C(O)C%10O)C(O)C(O)C9O)C8O)C7O)C6O)C(C)(C)C5CCC4(C)C3(C)CCC2(C(=O)O)CC1O (stereo not given)
[1]
  viability (% of control): 81.7% [at 9.25 µM]
[2]
  viability, % of control: 99.5% [at 9.25 µM]
